Compound activity from PubChem.
Only some compounds are listed: those with a hit (about 3.8% of all), similar ones and a draw of the others.
HSF1 inh = HSF1 inhibition; AID 2098; NIH3T3-HGL HSE-luciferase, MG132-induced, luminescence 8 h; hits give low values; hit rate 0.77% among 300,000; activity change, negative = inhibition, % at 7.5 µM (by protocol);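 active = more than half of replicate wells show activity change below -50%, luminescence cut by over half; inconclusive = some wells, but at most half, below -50%; inactive = no replicate well below -50%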;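 note: luciferase reports HSF-1 transcriptional activity via heat shock element; 0% = median of DMSO wells and -100% = zero luminescence signal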
HSF1 activator = increases HSF-1 driven luciferase reporter signal. NIH3T3-HGL HSF-1 luciferase reporter, MG132, 8 h; 100% = twice DMSO control signal. AID 504408. activation, % at 9 µM. hit rate 1.7% among 300,000;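 active = mean replicate activation of at least 50% with a set share of replicates each reaching 50%; inconclusive = only one of those two conditions met; inactive = mean below 50% and too few replicates reaching it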;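 note: 0% = median of the neutral control wells and 100% = twice that signal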
esBAF inh = SWI/SNF esBAF complex inhibition | mouse ES cells, Bmi1-luciferase knock-in reporter, 24 h; 100% = twice the neutral-well signal | reporter increase, % at 12.5 µM | hit rate 2% among 350,000 | AID 602393; in the data active = activation above about 40%; inconclusive = no clear call, values can overlap the other calls;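 note: 0% = median of the plate's neutral control wells and 100% = double that signal; a rise in the Bmi1 reporter signal indicates esBAF inhibition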
Wnt bcat act = activators of Wnt/beta-catenin signaling; activation, % at 9.35 µM; Wnt/beta-catenin reporter cell assay, activator, plate reader; hit rate 1.2% among 300,000; in the data active = activation above about 30%, passing the limit was not always enough; inconclusive = no clear call, values can overlap the other calls;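 note: 0% = neutral control wells and 100% = positive control wells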
MITF TRPM1 HTS = activators of MITF-driven TRPM1 promoter activity in SK-MEL-5 cells; activation, % at 12.5 µM; SK-MEL-5 TRPM1-promoter luciferase, 24 h; % of positive control, neutral wells = 0; AID 588334; hit rate 0.75% among 300,000;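 active = mean activation of at least 80% with every replicate also reaching 80%; inconclusive = mean reaches 80% but some replicate falls short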;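 note: 0% = neutral control wells and 100% = parthenolide positive control wells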
Starred values were filed as active, the others as inactive.

Screening COc1ccccc1NC(=O)N(C)C[C@H]1Oc2cc(Br)ccc2S(=O)(=O)N([C@@H](C)CO)C[C@@H]1C returned esBAF inh -2.9.
Screening O=C(Nc1ccccc1Cl)c1cc(C2CCCN(C(=O)OCCF)C2)on1 (stereo unspecified) returned esBAF inh inconclusive and Wnt bcat act 14.5.
CCC(=O)Nc1ccc2c(c1)OC[C@H](C)N(C(=O)NC(C)C)C[C@H](C)[C@H](OC)CN(C)C2=O was read as esBAF inh -4.2.
For COc1ccc(-c2csc(N3CCSCC3)n2)cc1 the results were HSF1 inh 7.4, HSF1 activator -1.4, esBAF inh 46.6*, Wnt bcat act inconclusive and MITF TRPM1 HTS 74.8.
For Cc1ccc(OCc2ccc(Br)cc2)c([N+](=O)[O-])n1 the results were HSF1 inh 29.4, HSF1 activator 77.3* and Wnt bcat act 60.6*.
For CC(C)NC(=O)N(C)C[C@@H]1Oc2ncc(-c3cncnc3)cc2C(=O)N([C@@H](C)CO)C[C@@H]1C the results were esBAF inh -6.2.
CC(C)(C)C1CCC(=O)N(CCSc2ccccc2)CC1 (stereo unspecified) was read as HSF1 inh 6.2, HSF1 activator 20.0, esBAF inh 62.4*, Wnt bcat act 46.9* and MITF TRPM1 HTS 96.4*.
Screening CCCNC(=O)C[C@H]1CC[C@H]2[C@@H](COC[C@H](O)CN2C(=O)C2CCOCC2)O1 returned esBAF inh 1.0.
`COc1ccc2c(c1)-c1nc(NC(=O)c3ccco3)sc1CC2` gave HSF1 inh 18.4, HSF1 activator 9.4, Wnt bcat act 63.5* and MITF TRPM1 HTS 85.1*.
Screening Cn1cc(-c2coc3c(C(=O)NCc4ccco4)cccc23)cn1 returned esBAF inh 72.0*.
COc1ccc(-c2cnc3c(c2)C(=O)N([C@@H](C)CO)C[C@H](C)[C@@H](CN(C)C(=O)NC2CCCC2)O3)cc1 was read as esBAF inh 6.2.
Screening Fc1ccc(OCc2nnc(-c3ccccc3Br)o2)c(Cl)c1 returned HSF1 inh 27.7, HSF1 activator 68.2*, esBAF inh 67.1*, Wnt bcat act 4.4 and MITF TRPM1 HTS inconclusive.
`C[C@@H]1CN([C@H](C)CO)C(=O)c2cccc(NC(=O)C3CCCCC3)c2O[C@H]1CN(C)Cc1ccc(-c2ccccc2)cc1` gave esBAF inh -0.8.
Screening Cc1cccc(CN2CCN(c3ccccn3)CC2)c1 returned HSF1 inh 1.3, HSF1 activator -18.1, esBAF inh 6.3, Wnt bcat act 1.3 and MITF TRPM1 HTS 8.4.
For OCCC1CN(Cc2ccccc2O)CCN1CCCc1ccccc1 (stereo unspecified) the results were HSF1 inh -12.6, HSF1 activator -4.7, esBAF inh -4.6 and Wnt bcat act 15.7.
Screening CCCNC(=O)C[C@@H]1CC[C@H]2[C@@H](COc3ccc(NC(=O)c4cccc(C(F)(F)F)c4)cc3C(=O)N2C)O1 returned esBAF inh 2.3.
CO[C@H]1CN(C)C(=O)c2cc(NC(=O)Nc3cccc(F)c3)ccc2OC[C@H](C)N(C(=O)Nc2c(C)noc2C)C[C@@H]1C was read as esBAF inh 4.5.
Cc1ccc(OCc2cc(C(=O)NCCn3cccn3)no2)cc1C was read as HSF1 inh 3.7, HSF1 activator 5.7, esBAF inh 13.0, Wnt bcat act 0.1 and MITF TRPM1 HTS 26.6.
`O=C1c2ccccc2C(Nc2ccc(F)c(Cl)c2)N1c1ccccn1` (stereo unspecified) gave HSF1 inh 8.6, HSF1 activator -0.1, esBAF inh 4.6 and Wnt bcat act 3.5.
`CCc1noc(C)c1C(=O)NNC(=O)COc1ccccc1C` gave esBAF inh -7.8, Wnt bcat act 34.4* and MITF TRPM1 HTS -3.9.
For O=C(NC1CCCC1)c1noc2c1CCCCC2 the results were HSF1 inh 13.8, HSF1 activator 4.5 and Wnt bcat act 43.5*.
CCOc1ccccc1-n1nnnc1SCC(=O)O was read as HSF1 inh -7.0, HSF1 activator -4.9, esBAF inh -7.1, Wnt bcat act 36.4* and MITF TRPM1 HTS 4.9.
For O=C(C[C@H]1C[C@@H]2c3cc(NC(=O)CC4CC4)ccc3O[C@@H]2[C@@H](CO)O1)NCC(F)(F)F the results were esBAF inh -8.9.
Screening Cc1ccc(N(Cc2ccccc2)C(=O)c2cccc(S(=O)(=O)N3CC(C)OC(C)C3)c2)cc1 (stereo unspecified) returned HSF1 inh 26.7, HSF1 activator 30.5, esBAF inh 63.8*, Wnt bcat act -0.9 and MITF TRPM1 HTS 8.7.
`C/C(=N\Nc1nc2c(s1)CCCC2)c1ccccc1` gave HSF1 inh -3.9, HSF1 activator 19.4, esBAF inh 47.3*, Wnt bcat act 6.1 and MITF TRPM1 HTS 76.3.
`CCC(=O)N1[C@@H]2Cn3c(ccc(-c4ccccc4F)c3=O)[C@H]1[C@@H](C(=O)NC1CCCC1)[C@@H]2CO` gave esBAF inh 3.4.
`CCC(=O)N(C)C[C@@H]1Oc2cc(C#Cc3ccccc3)ccc2S(=O)(=O)N([C@H](C)CO)C[C@H]1C` gave esBAF inh 6.5.
OCCCNc1cc(-c2ccnc(Nc3cccc(Cl)c3)n2)ccn1 was read as HSF1 inh -58.3*, HSF1 activator -65.9, esBAF inh -78.9, Wnt bcat act -20.9 and MITF TRPM1 HTS -56.3.
Cn1nccc1-c1ccc(C(=O)NCc2ccc(Cl)cc2)c2occc12 was read as esBAF inh 80.3*.
Screening NC(=O)c1cc(Cl)ccc1OCC(=O)Nc1ccc2c(c1)OCO2 returned esBAF inh -48.4, Wnt bcat act 67.8* and MITF TRPM1 HTS 57.3.
For CSc1nc(-c2ccc(Cl)cc2)nn1S(=O)(=O)c1ccc(Cl)cc1 the results were HSF1 inh 11.6, HSF1 activator 3.2, esBAF inh 46.6* and Wnt bcat act -2.3.
O=C1CC(c2cccc([N+](=O)[O-])c2)c2c(ccc3ccccc23)N1 (stereo unspecified) was read as HSF1 inh 25.0, HSF1 activator 53.0*, esBAF inh 9.4 and MITF TRPM1 HTS -29.2.
Cc1cc(C)c(C#N)c(SCc2ccccc2[N+](=O)[O-])n1 was read as HSF1 inh 6.1, HSF1 activator 25.2, esBAF inh 1.3, Wnt bcat act -2.5 and MITF TRPM1 HTS -5.5.
Screening O=C(Nc1ccc2c(c1)[C@@H]1C[C@H](CC(=O)N3CCOCC3)O[C@H](CO)[C@@H]1O2)c1ccc2c(c1)OCO2 returned esBAF inh 7.9.
`C[C@@H]1CN([C@H](C)CO)C(=O)c2cc(NC(=O)c3ccncc3)ccc2O[C@@H]1CN(C)Cc1ccc(-c2ccccc2)cc1` gave esBAF inh -4.3.
CCOC(=O)c1cc2c(s1)-c1c(C)cccc1OC2 was read as HSF1 inh 20.3, HSF1 activator 45.6, esBAF inh 64.2* and Wnt bcat act 15.6.
`Cc1ccc(NC(=O)c2ccc3ccccc3n2)nc1` gave HSF1 inh 23.5, HSF1 activator 47.2, esBAF inh 22.1, Wnt bcat act 77.3* and MITF TRPM1 HTS 41.5.
